Assay outcomes as filed in PubChem BioAssay.
Rows were chosen to be rich in hits. Some 2.8% of all compounds tested hit in one or more screens of this group.
WRN inhibitor: WRN helicase (human) inhibition; 360,000 tested, 0.46% active; WRN helicase unwinding, fluorescent forked duplex, kinetic; Potency, µM (titrated, usually from 114 µM), inactives show at the top dose activity change, negative = inhibition, actives largely listed as inhibitors; Q14191; further: potency means the concentration at half of the fitted maximal effect; on the % scale 0 is the no-effect control and ±100 the full control effect; nearly all actives have a fitted effect of over 55% in size
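Screening of the MLSMR collection measured strand separation of a quenched forked DNA duplex (100 nM) by 20 nM WRN with 2 mM ATP, all final. Compounds were preincubated with enzyme 15 min at room temperature.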
Pol beta inh: DNA polymerase beta (human) inhibition; Potency, µM (titrated, usually from 114 µM), for inactives: at the highest dose activity change, negative = inhibition, actives largely listed as inhibitors; Pol beta primer extension/strand displacement, fluorescence kinetic; 340,000 tested, 1.3% active; further: potency means the concentration at half of the fitted maximal effect; on the % scale 0 is the no-effect control and ±100 the full control effect
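Values derive from four-parameter Hill fits of normalized kinetic data: reads at 0 and 10 min following addition of 50 nM substrate to 10 nM Pol beta preincubated 15 min with compound.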
PI5P4K alpha inh: PI5P4K alpha (human) kinase inhibition. P48426. PI5P4Kalpha enzyme, ADP-Glo luminescence, 60 min; hits give low values. max response, %. 330,000 tested, 1.2% active. AID 652105; active means max response of -50% or lower; inconclusive means between -30% and -50%; inactive means -30% or higher; further: value at the top dose of about 77 µM; on the % scale 0 is the no-effect control and ±100 the full control effect
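Luminescence from ADP-Glo served as readout of PI5P4Kalpha activity in a qHTS format. Reaction: enzyme, substrate, compound, ATP at 5 microM final, 60 min at RT.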
Pol iota inh: inhibitors of human DNA polymerase iota | Q9UNA4 | Pol iota fluorescent replication assay, 10 min | Potency, µM (highest dose often 115 µM), for the others: top-dose activity, negative = inhibition, actives largely listed as inhibitors | 390,000 tested, 1% active; further: potency means the concentration at half of the fitted maximal effect
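Pol iota at 10 nM preincubated 15 min with compounds at room temperature; reaction started with fluorescent substrate, 50 nM final. Fluorescence read kinetically at 0 and 10 min; buffer-only wells as negative control.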
POLH inh: inhibitors of human DNA polymerase eta; Potency, µM (titrated, usually from 114 µM), inactives show at the highest dose activity change, negative = inhibition, most hits filed as inhibitors; Q9Y253; AID 588591; recombinant Pol eta, fluorescent DNA replication assay; 390,000 tested, 1.2% active; further: potency means the concentration at half of the fitted maximal effect; on the % scale 0 is the no-effect control and ±100 the full control effect
Target sequence (Q9Y253 whole entry, looked up): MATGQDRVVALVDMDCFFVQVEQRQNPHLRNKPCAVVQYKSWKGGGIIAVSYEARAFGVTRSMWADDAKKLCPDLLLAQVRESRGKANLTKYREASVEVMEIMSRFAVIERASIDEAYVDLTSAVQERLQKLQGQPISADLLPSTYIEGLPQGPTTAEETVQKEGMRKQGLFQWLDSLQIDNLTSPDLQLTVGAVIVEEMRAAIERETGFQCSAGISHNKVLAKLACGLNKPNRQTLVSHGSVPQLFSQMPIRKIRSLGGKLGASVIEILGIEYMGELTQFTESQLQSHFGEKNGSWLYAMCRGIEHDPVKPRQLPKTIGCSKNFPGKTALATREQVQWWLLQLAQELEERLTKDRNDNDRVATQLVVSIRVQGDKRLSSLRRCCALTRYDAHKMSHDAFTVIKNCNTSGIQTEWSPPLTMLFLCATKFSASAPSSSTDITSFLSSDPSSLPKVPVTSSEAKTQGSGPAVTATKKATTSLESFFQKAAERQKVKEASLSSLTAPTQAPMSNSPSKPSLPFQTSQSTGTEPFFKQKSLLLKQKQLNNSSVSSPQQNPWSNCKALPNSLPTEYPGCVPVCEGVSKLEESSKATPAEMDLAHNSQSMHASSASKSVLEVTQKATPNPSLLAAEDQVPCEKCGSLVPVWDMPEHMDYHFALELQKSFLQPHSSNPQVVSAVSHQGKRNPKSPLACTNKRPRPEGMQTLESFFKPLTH
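Pol eta at 10 nM preincubated with compounds 15 min at room temperature; reaction started with fluorescent substrate (50 nM final) and read kinetically at 0 and 10 min.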
Pol kappa inh: DNA polymerase kappa (human) inhibition | Potency, µM (doses to about 107 µM), inactives show at the top dose activity, negative = inhibition, most hits filed as inhibitors | 400,000 tested, 0.53% active | Q9UBT6 | purified Pol kappa, fluorescent DNA synthesis assay, 10 min; further: potency means the concentration at half of the fitted maximal effect; on the % scale 0 is the no-effect control and ±100 the full control effect
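Enzyme at 10 nM met test compounds for 15 min at room temperature. Substrate addition (50 nM final) began the reaction, which was monitored by fluorescence at 0 and 10 min.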
ADP-Glo counter: counter-screen for PI5P4K inhibitors: ADP-Glo detection interference, no enzyme; 1,100 tested, under 10 active; Potency, µM (doses to about 76.9 µM), for the others: at the highest dose activity change, negative = inhibition, actives largely listed as inhibitors; ADP-Glo detection counter-screen, luciferase luminescence, no enzyme; shares compounds with PI5P4K alpha inh
* marks the source's active call; other numbers are inactive results; u = inconclusive; x = not tested or not shown; [ ] = another dose, or the depositor's remark. Unless noted, the call rests on the fitted dose curve; in most records, active means well fitted curve in the direction sought with a large enough effect; inconclusive means small, poorly fitted or top-dose-only effect, or another doubt; inactive means no such curve, though single readings can be large; an effect the other way counts as inactive or inconclusive.

SMILES | WRN inhibitor | Pol beta inh | PI5P4K alpha inh | Pol iota inh | POLH inh | Pol kappa inh | ADP-Glo counter
Cc1ccc(-n2c(SCC(=O)Nc3ccc4c5c(cccc35)CC4)nc(O)cc2=O)cc1 | -15% | 35µM* | -51* | -28% | -12% | -24% | 0%
COc1ccc(CNC(=O)CCn2cccn2)cc1 | x | 2% | x | 25% | -17% | -12%[60.1 µM] | x
O=S(=O)(Nc1ccccc1N1CCCCC1)c1ccc(Cl)s1 | u | -13% | -55* | u | -20% | -6% | 4%
Cc1ccc(C(=O)OCC(=O)NC(C)c2ccccc2)s1 (stereo not drawn) | 4% | x | 5 | 18% | -7% | -10% | x
Cc1cc(NC(=O)CSc2nc3[nH]c(=O)cc(O)c3s2)ccc1Br | -24% | x | -58* | 12% | -16% | -11% | -5%
COCCC(=O)N(Cc1ccc2c(c1)OCO2)C(C(=O)NC1CCCCC1)c1ccncc1 (stereo not drawn) | 5% | 28% | 1 | 6% | -3% | -13% | x
O=c1c2ccccc2sn1-c1ccc(S(=O)(=O)N2CCOCC2)cc1 | x | x | x | 17% | x | 10% | x
CC1=C(C(=O)Nc2ccc(C)cc2C)C(c2ccc[nH]2)n2ncnc2N1 (stereo not drawn) | x | 11% | x | u | -4% | -10%[60.1 µM] | x
O=C(Nc1nccs1)[C@@H]1CC=C[C@@H]2CCN(C3CCCCC3)C(=O)[C@@H]21 | x | x | x | 5% | x | 13% | x
COC(=O)Cc1c(C)nc2nc(-c3ccc(C)cc3)[nH]n2c1=O | 5% | 37% | -72* | -15% | 1% | 4% | -3%
COc1cccc(Nc2nnc(SCC(=O)Nc3sccc3C(N)=O)s2)c1 | -5% | 4% | -52* | u | -20% | -20% | 6%
Cc1cccc2cc(CN(Cc3cccnc3)C(=S)NCCCN(C)C)c(=O)[nH]c12 | 15% | u | -53* | 3% | 0% | -1% | -3%
COc1cc(NC(=O)c2ccccc2)c(OC)cc1NC(=O)CSc1[nH]c(=O)cc(C)c1C#N | -6% | u | 2 | -4% | -22% | 2% | x
Cc1sc2ncnc(NC(C)C(=O)O)c2c1C (stereo not drawn) | -2% | -10% | x | -5% | -12% | 5% | -5%
COc1ccc(S(=O)(=O)N2CCCC(C(=O)Nc3cccnc3)C2)cc1Cl (stereo not drawn) | -11% | 8% | -50* | u | 0% | -12% | -6%
Cc1ccc(NC(=O)N2CCC(NC(=O)c3cccc(C)c3)CC2)cc1 | -7% | -13% | -78* | u | 13% | -25% | -5%
C=N[C@H](C(=O)N[C@@H]1C(=O)N2[C@@H]1SC(C)(C)[C@@H]2C(=O)O)c1ccccc1 | x | x | x | x | x | -3%[12 µM] | x
C[C@H](CO)N1C[C@H](C)[C@@H](CN(C)S(=O)(=O)c2ccc3c(c2)OCCCO3)OCc2cnnn2CCCC1=O | -4% | x | -61* | x | -2% | x | -3%
CN=Cc1nc(-c2ccccc2)oc1O | 6% | 22% | -13 | u | -15% | -2% | x
COc1cc(/C=C2\SC(=Nc3ccccc3)N(CCc3c[nH]c4ccccc34)C2=O)ccc1OC(C)C(=O)O (stereo not drawn) | u | u | u | u | u | -29% | x
CCOc1ccc(C(Nc2cccnc2)c2cc(Cl)c3cccnc3c2O)cc1 (stereo not drawn) | -5% | 6% | -68* | 48% | u | -9% | 0%
O=C(NC1CC1)c1ccc(NC(=O)C2CCC2)cc1 | -1% | x | -51* | -22% | -1% | -10% | -4%
COc1cc(OC)c(C2CC(=O)N3CN(c4ccccc4C)CSC3=C2C#N)cc1OC (stereo not drawn) | x | -4% | x | x | x | x | x
NS(=O)(=O)c1ccc2c(c1)C1C=CCC1C(C1CC=CCC1)N2 (stereo not drawn) | u | 4% | -80* | u | u | -5% | -13%
COc1ccc(C(=O)NCCn2cc(SCC(=O)Nc3ccc(C)cc3)c3ccccc32)cc1 | x | -1% | x | -24% | -5% | -11%[60.1 µM] | x
SMILES | WRN inhibitor | Pol beta inh | PI5P4K alpha inh | Pol iota inh | POLH inh | Pol kappa inh | ADP-Glo counter
Clc1ccc2nc(CSc3nc4ccccc4o3)cn2c1 | -3% | -4% | -83* | -4% | 4% | -15% | -7%
COc1cc(OC)c(NC(=O)Cn2c(=O)oc3cc(S(=O)(=O)N4CCCC4)ccc32)cc1Cl | x | -18% | x | -18% | 5% | -2%[60.1 µM] | x
CCOC(=O)/C=C1\CN(Cc2ccc(OC)cc2)S(=O)(=O)c2ccc(C(F)(F)F)cc21 | x | x | x | u | x | -27% | x
CCn1c(SCC(=O)c2ccc(O)c(O)c2)nnc1-c1ccccc1 | -31% | u | -16 | u | u | u | x
Nc1nc(N)c2cc(S(=O)(=O)c3cccc(C(F)(F)F)c3)ccc2n1 | -10% | x | -54* | x | u | x | -9%
Cc1ccc(-c2onc3ccc(C(=O)O)cc23)cc1 | -4% | u | -52* | u | -7% | -3% | 1%
Cc1cc(=O)[nH]c(N/N=C/c2ccco2)n1 | -11% | -16% | 5 | 12% | -5% | -6% | x
CN(C)c1ccc(CCc2ccnc3ccccc23)cc1 | x | x | x | 3% | x | -15% | x
Cc1ccc(CNC(=O)c2sc3nc4n(c(=O)c3c2C)CCCC4)cc1 | x | u | x | 3% | -20% | -3% | x
CC(=O)c1ccc(C(=O)Nc2nnc(-c3ccc(Cl)cc3)o2)cc1 | -9% | -13% | u | u | -9% | -31% | x
COc1ccc(C2C(C(=O)Nc3cccnc3)=C(C)Nc3nc(-c4ccc(OC)c(OC)c4)nn32)cc1 (stereo not drawn) | x | u | x | -16% | -8% | 5% | x
c1csc(-c2nc(N3CCN(Cc4ccc5c(c4)OCCO5)CC3)c3ccccc3n2)c1 | x | x | x | 15% | x | 0% | x
CCOC(=O)CSc1ccc2nnc(-c3cccs3)n2n1 | -15% | 7% | -51* | -19% | -8% | -8% | -7%
Cc1c(O)nc2sc3ccccc3n2c1=O | x | -4% | x | x | x | x | x
COc1ccc(-c2nnc(C)c3nocc23)cc1 | -23% | 34% | -66* | u | u | -22% | -10%
CCO[C@@H]1OC(C(=O)NCc2ccccc2)=C[C@H](C(C)(C)C)[C@H]1CCCO | 3% | 4% | 0 | -18% | -10% | 9% | -10%
